Screening results: PubChem BioAssay, National Center for Advancing Translational Sciences (NCATS)
This is a sample that favours compounds with a hit; in the whole collection about 2.6% have one here.
Cruzain inh noDet = cruzain (T. cruzi) inhibition without detergent. P25779. purified cruzain, Z-FR-AMC fluorescence, no detergent. Potency, µM, for inactives: max response, negative = inhibition, actives largely listed as inhibitors. 200,000 compounds, 2.3% hits. AID 1476;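 also: plate controls were enzyme without inhibitor for no effect and buffer without enzyme for full effect; nearly all actives have a fitted effect of over 40% in size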
Target sequence (P25779 123-467 limits assumed): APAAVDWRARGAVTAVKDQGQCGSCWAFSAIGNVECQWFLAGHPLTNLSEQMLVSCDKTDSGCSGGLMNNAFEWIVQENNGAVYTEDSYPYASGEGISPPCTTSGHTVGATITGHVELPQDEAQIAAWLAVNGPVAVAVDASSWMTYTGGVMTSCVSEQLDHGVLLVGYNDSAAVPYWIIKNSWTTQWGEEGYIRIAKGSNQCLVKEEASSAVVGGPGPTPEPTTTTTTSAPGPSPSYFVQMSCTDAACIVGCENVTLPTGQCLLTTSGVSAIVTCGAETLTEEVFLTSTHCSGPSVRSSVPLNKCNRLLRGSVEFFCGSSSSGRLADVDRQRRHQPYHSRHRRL
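Detergent-free condition (0.00005% Triton X-100) in acetate buffer pH 5.5 with DTT. 1.5 nM enzyme and compound were pre-mixed 15 min, then 2 uM Z-FR-AMC substrate added; reaction progress from fluorescence change between first and third reads (60 s).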
Cruzain inh Det = inhibitors of Trypanosoma cruzi cruzain with detergent. Potency, µM, for the others: max response, negative = inhibition, most hits filed as inhibitors. purified cruzain, Z-FR-AMC fluorescence, 0.01% Triton. 200,000 compounds, 0.43% hits. AID 1478. P25779;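 also: plate controls were neutral wells for no effect and buffer without enzyme for full effect; nearly all actives have a fitted effect of over 40% in size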
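Enzyme 1.5 nM, Z-FR-AMC 2 uM, NaOAc 100 mM pH 5.5, DTT 5 mM, Triton X-100 0.01%; 15 min RT compound preincubation; kinetic ex360/em450, 60 s delta.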
An asterisk follows results filed as active. Calls follow the shape of the dose curve; as a rule, active = well fitted curve in the direction sought with a large enough effect; inconclusive = small, poorly fitted or top-dose-only effect, or another doubt; inactive = no such curve, though single readings can be large; an effect the other way counts as inactive or inconclusive. Potency is read from the fitted curve at half-maximal effect.

Results for COc1ccc(-c2nnc(-c3cc4ccccc4oc3=O)o2)cc1 ?
Cruzain inh noDet: 15.8µM*; Cruzain inh Det: -0.7%

How did O=C1/C(=C/c2ccc([N+](=O)[O-])cc2)C=C(c2ccccc2)N1c1ccc(O)cc1 do in these assays?
Cruzain inh noDet: inconclusive; Cruzain inh Det: -6.1%

What do the screens show for `Cc1nc(CC(=O)Nc2ccc(C(N)=O)cc2)cs1`?
Cruzain inh noDet: -7.1%; Cruzain inh Det: -1.4%

How did O=C(N/N=C\c1ccc(-c2ccccc2[N+](=O)[O-])o1)C1COc2ccccc2O1 (stereo not drawn) do in these assays?
Cruzain inh noDet: inconclusive; Cruzain inh Det: -10.7%

What do the screens show for `Brc1ccc(C2Nc3cccc4cccc(c34)N2)o1`?
Cruzain inh noDet: 7.94µM*; Cruzain inh Det: -12.5%

Results for CCOC(=O)c1c(NC(=O)/C=C/c2ccc(Cl)cc2)sc2c1CCC(C)C2 (stereo not drawn) ?
Cruzain inh noDet: -2.6%; Cruzain inh Det: -0.4%

What do the screens show for `COc1ccc(-c2cc(C(F)(F)F)c(C#N)c(SCC(=O)Nc3cccc(C)c3)n2)cc1`?
Cruzain inh noDet: -8.7%; Cruzain inh Det: -0.8%

Results for CN(C)c1cccc(C(=O)OC(C(=O)Nc2ccc([N+](=O)[O-])cc2Br)c2ccccc2)c1 (stereo not drawn) ?
Cruzain inh noDet: 15.8µM*; Cruzain inh Det: -1.7%

How did COc1cc(NC(=O)c2noc3c2CC(C(C)(C)C)CC3)cc(OC)c1OC (stereo not drawn) do in these assays?
Cruzain inh noDet: inconclusive; Cruzain inh Det: -5.7%

Results for O=C(Cc1coc2ccc3ccccc3c12)N1CCc2ccccc21 ?
Cruzain inh noDet: 12.6µM*; Cruzain inh Det: 2.8%

What do the screens show for `COc1cccc(NC(=O)c2cnc(SCC(=O)N3CCOCC3)n(C)c2=O)c1`?
Cruzain inh noDet: 11.6%; Cruzain inh Det: 2.4%

How did O=C(CNC(=O)C1CCCCC1)Nc1ccc(Cl)cc1 do in these assays?
Cruzain inh noDet: -1.8%; Cruzain inh Det: 1.5%

What do the screens show for `CCOc1ccc(CCNc2ncnc3onc(-c4ccc(F)cc4)c23)cc1OCC`?
Cruzain inh noDet: inconclusive; Cruzain inh Det: -6.9%

How did COC(=O)c1ccc(CSc2nnc(NC(=O)c3cc4c(s3)CCCC4)s2)cc1 do in these assays?
Cruzain inh noDet: 6.31µM*; Cruzain inh Det: -6.9%

What do the screens show for `CC(C)c1ccc(Nc2c(-c3ccc(N4CCOCC4)cc3)nc3ncccn23)cc1`?
Cruzain inh noDet: -1.9%; Cruzain inh Det: -2.1%

How did CCn1c(=O)c2c(O)cc(=O)oc2c2ccccc21 do in these assays?
Cruzain inh noDet: -6.4%; Cruzain inh Det: -4.0%

What do the screens show for `CC(=O)c1nn(-c2cccc(Br)c2)cc1C(=O)c1ccc(Br)cc1`?
Cruzain inh noDet: 12.6µM*; Cruzain inh Det: 4.1%

How did CN(C)c1ncc2nc(-c3cc(F)cc(F)c3)c(=O)n(C3CC3)c2n1 do in these assays?
Cruzain inh noDet: 14.0%; Cruzain inh Det: 2.7%

How did CCc1nc2ccccc2n1CCCCOc1ccc(C)cc1 do in these assays?
Cruzain inh noDet: 6.2%; Cruzain inh Det: -10.7%

Results for Cc1ccc(C)c(CN2C(=O)c3ccccc3S(=O)(=O)c3ccc(C(=O)N4CCCCC4)cc32)c1 ?
Cruzain inh noDet: 1.7%; Cruzain inh Det: -2.2%

How did COc1ccc(-n2c(=O)c3c(c4cc(OC)ccc4n3C)n(Cc3cc(C)ccc3C)c2=O)cc1 do in these assays?
Cruzain inh noDet: 0.3%; Cruzain inh Det: -0.4%

Results for CCOC(=O)c1nc(NCc2ccc(Cl)cc2)c2c(C)noc2n1 ?
Cruzain inh noDet: -18.7%; Cruzain inh Det: -5.6%

How did COc1cccc(-c2csc(N3CCN(Cc4ccccc4)CC3)n2)c1 do in these assays?
Cruzain inh noDet: -24.2%; Cruzain inh Det: -10.3%

How did Cc1[nH]nc(-c2ccc(OCc3cnn(-c4ccccc4)c3)c(C)c2O)c1Oc1ccccc1 do in these assays?
Cruzain inh noDet: 12.6µM*; Cruzain inh Det: 8.2%

What do the screens show for `Cc1ccc(NC(=O)c2ccc(OC(=O)CCN3C(=O)c4ccccc4C3=O)cc2)cc1`?
Cruzain inh noDet: inconclusive; Cruzain inh Det: 2.5%

Results for O=C(N/N=C\c1ccc(CN(Cc2ccc(Cl)cc2)S(=O)(=O)c2ccccc2)o1)C(=O)Nc1ccc(F)cc1 ?
Cruzain inh noDet: 7.94µM*; Cruzain inh Det: 1.6%

How did O=[N+]([O-])c1cccc(I)c1 do in these assays?
Cruzain inh noDet: -3.1%; Cruzain inh Det: 1.1%

Results for COc1ccccc1/C=C\C=N\n1c(-c2ccc(Cl)cc2)n[nH]c1=S ?
Cruzain inh noDet: inconclusive; Cruzain inh Det: 0.7%

How did O=C1N/C(=C/c2ccc(N3CCCC3)cc2)C(=O)N1c1ccccc1 do in these assays?
Cruzain inh noDet: 3.16µM*; Cruzain inh Det: -6.0%
